Records with an inconclusive call do not appear. A number with no mark means an inactive call. Active and inactive are the calls of the source. The call rests on the fitted dose curve; in most records, active means well fitted curve in the direction sought with a large enough effect; inconclusive means small, poorly fitted or top-dose-only effect, or another doubt; inactive means no such curve, though single readings can be large; an effect the other way counts as inactive or inconclusive. Where a SMILES comes first, the peptide text is derived from it. [ ]: non-standard residue; d: D form. ξ: configuration not given here. ξPhe(βξ-Me) = CC(c1ccccc1)C(N)C(=O)O; GABA = NCCCC(=O)O
Assay: P-glycoprotein substrates identified in KB-8-5-11 adenocarcinoma cell line, qHTS therapeutic library screen (AID 1346987); further: nearly all actives have a fitted effect of over 65% in size; further: potency means the concentration at half of the fitted maximal effect; on activity change, negative = cytotoxicity: on the % scale 0 is the no-effect control and ±100 the full control effect
Settings: KB-8-5-11 (P-gp overexpressing) viability, CellTiter-Glo, 72 h; series mostly up to 44.5 µM; activity change, negative = cytotoxicity: at the top concentration
Outline: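 KB-8-5-11, a colchicine-selected P-gp-overexpressing KB-3-1 subline, was grown without colchicine for the assay. Cells were seeded at 500 cells/well, dosed in concentration-response and incubated 72 h at 37 degree C, 5% CO2. Viability was read by CellTiter-Glo luminescence.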

SMILES | activity change, negative = cytotoxicity | Potency
CC1NC(=O)CCCNC(=O)C(Cc2c[nH]c3ccccc23)NC(=O)C(C)NC(=O)C(C(C)C)NC(=O)C(C(C)c2ccccc2)NC(=O)C(C(C)C)NC1=O (stereo not drawn) (cyclo([GABA]AV[ξPhe(βξ-Me)]VAW); configuration not given here) | 1.69% [at 17.3 µM] | –
CC[C@H]1OC(=O)[C@](C)(F)C(=O)[C@H](C)[C@@H](O[C@@H]2O[C@H](C)C[C@H](N(C)C)[C@H]2O)[C@](C)(OC)C[C@@H](C)C(=O)[C@@H](C)[C@H]2N(CCCCn3cc(-c4cccc(N)c4)nn3)C(=O)O[C@]12C | -14.7% | –
C=C(C)C1CC[C@]2(C(=O)O)CC[C@]3(C(=O)O)[C@H](CCC4[C@@]5(C)CC[C@H](O)C(C)(C)C5CC[C@]43C)C12 (stereo partly drawn) | -0.661% [at 17.3 µM] | –
c1ccc(-c2ncc(CN3CCN(c4ncccn4)CC3)[nH]2)cc1 | -12% | –
CC(=O)N1CCN(Cc2ccc([C@H](C)Nc3nccc(N4C(=O)OC[C@@H]4C(C)C)n3)cc2)CC1 | -16.4% | –
CCNC(=O)C1OC(n2cnc3c(N)nc(NCCc4ccc(CCC(=O)O)cc4)nc32)C(O)C1O (stereo not drawn) | -5.42% | –
CC(=O)O[C@@H]1CC(C)=C2[C@H]1[C@H](C)CC[C@H]2/C=C(\C)C(=O)O | 7.47% | –
Cc1noc(=O)c2ccc(NC(=O)C(O)(CC(C)(C)c3cccc4c3OCC4)C(F)(F)F)cc12 (stereo not drawn) | -16.3% | –
CCNC(=O)Nc1ncc(-c2cc(-c3c(C)cc(OC)cc3C)nc(-c3cnccn3)n2)s1 | -2.31% | –
CC(=O)O[C@H]1C(=O)[C@@]2(C)[C@H]([C@H](OC(=O)c3ccccc3)[C@]3(O)C[C@H](OC(=O)[C@H](O)[C@@H](NC(=O)c4ccccc4)c4ccccc4)C(C)=C1C3(C)C)[C@]1(OC(C)=O)CO[C@@H]1C[C@@H]2O | – | 0.873 µM (active)
C=C1C(=O)O[C@@H]2/C=C(\C)C(=O)/C=C/[C@](C)(O)C[C@@H](OC(=O)C(C)C)[C@@H]12 | – | 4.53 µM (active)
O=C(Nc1ccc(S(=O)(=O)Nc2nccs2)cc1)C(c1ccccc1)c1ccccc1 | 7.58% | –
COc1ncc(Nc2ncc([C@@H](C)N3CCN(S(C)(=O)=O)CC3)cc2-c2nc(C)nc(N)n2)cc1F | – | 6.51 µM (active)

Assay: NS1 protein of Zika virus - qHTS assay to identify small molecule inhibitors in human HEK 293 cells (AID 1347053); further: nearly all actives have a fitted effect of over 55% in size; further: potency means the concentration at half of the fitted maximal effect;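 on activity change, negative = inhibition: plate controls were infected untreated cells for no effect and uninfected cells for full effect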
Settings: HEK293 ZIKV MR766 infection, NS1 TR-FRET, 24 h; series mostly up to 46.1 µM; activity change, negative = inhibition: at the top concentration
Outline: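 HEK 293 cells pretreated with compound for 1 h, then infected with ZIKV MR766 (MOI 0.5) for 24 h at 37 C. NS1 detected by TR-FRET with two anti-NS1 antibodies; normalized to uninfected (0%) and infected (100%) wells.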

SMILES | activity change, negative = inhibition | Potency
Nc1ccccc1N | 39.1% [at 92.8 µM] | –
CCOCCOC(=O)/C=C/c1ccc(OC)cc1 | -0.975% | –
O=C(O)c1c(O)c(-c2ccccc2)nc2ccccc12 | 9.91% | –
O=C(O)c1ccccc1NCCc1ccccc1 | 18% | –
CCC(C(=O)O)c1ccc(N2Cc3ccccc3C2=O)cc1 (stereo not drawn) | 3.31% | –
Cc1ccc(N)cc1O | – | 31.6 µM (active)

Assay: qHTS of pediatric cancer cell lines to identify multiple opportunities for drug repurposing: Primary screen for TC32 cells (AID 1347089); further: on the % scale 0 is the no-effect control and ±100 the full control effect; nearly all actives have a fitted effect of over 60% in size
Settings: TC32 Ewing sarcoma viability, CellTiter-Glo luminescence, 48 h; series mostly up to 45.8 µM; activity change, negative = cytotoxic: at the top concentration
Outline: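 qHTS, TC32, 48 h drug treatment, CellTiter-Glo luminescence as a proxy for metabolically active cells; primary top concentration 46 µM (MIPE 11-pt, NPC 8-pt); confirmatory 11-pt.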

SMILES | activity change, negative = cytotoxic [%]
CCOCCOC(=O)/C=C/c1ccc(OC)cc1 | -3.96
O=C(O)c1c(O)c(-c2ccccc2)nc2ccccc12 | 9.73
O=C(O)c1ccccc1NCCc1ccccc1 | 11.2
CCC(C(=O)O)c1ccc(N2Cc3ccccc3C2=O)cc1 (stereo not drawn) | 5.53

— PubChem BioAssay (NCATS)
